Reference: PubChem BioAssay AID492948 (National Center for Advancing Translational Sciences (NCATS), 2010)
Records with an inconclusive call do not appear. The source made the active and inactive calls. Calls follow the shape of the dose curve; as a rule, active = well fitted activation curve with a large enough effect; inconclusive = small, poorly fitted or top-dose-only effect; inactive = no such curve, though single readings can be large or run the other way.

Experiment: qHTS Assay for Agonists of the Relaxin Receptor RXFP1: V1B Hit Validation;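 also: counter-screen in HEK293 cells expressing V1B rather than RXFP1 for selectivity; nearly all actives have a fitted effect of over 65% in size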;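 as to activation: cAMP accumulation with PDE4 inhibitor Ro 20-1724 present during compound exposure; 0% = buffer alone basal and 100% = 29 nM porcine relaxin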
Details: HEK293 V1B cells, cAMP TR-FRET, 30 min; series mostly up to 115 µM; activation: at the top concentration
Text: NIH Chemical Genomics Center [NCGC]
NIH Molecular Libraries Probe Production Centers Network [MLPCN]
Assay Submitter (PI): Alexander Agoulnik
The relaxin hormone is involved in the variety of biological functions in normal tissues and diseases. The role of relaxin is well-established in female reproduction and parturition, mammary gland and endometrial development, maintenance of myometrial quiescence during pregnancy. Relaxin signaling through its G protein-coupled receptor (GPCR) RXFP1 results in ECM remodeling through regulation of collagen deposition, cell invasiveness, proliferation and overall tissue homeostasis. […] Recombinant human relaxin (rhRlx) is currently being tested in clinical trials as a protective agent in congestive heart failure, in treating severe preeclampsia, and as an anti-fibrotic agent in systemic sclerosis.
Upon relaxin binding RXFP1 activation leads to the activation of adenylate cyclase (AC) via Gs. cAMP will activate PKA, which phosphorylates many signaling proteins. Thus, detection of cAMP increase is an easy and reliable indication of relaxin receptor activation. To screen for agonists of the relaxin receptor, a HEK293T cell line stably transfected with RXFP1 was used. RXFP1 activation was assayed by changes in cAMP levels as detected with a time-resolved fluorescence energy transfer (TR-FRET) cAMP detection kit.
This assay measures activation of a cell expressing […], another GPCR targeted by relaxin, to determine the selectivity of compounds for RXFP1.
NCGC Assay Protocol Summary:
This is a cell-based assay for cAMP second messenger response to screen for agonists of the RXFP2 receptor. The assay was conducted in the presence of a PDE4 inhibitor (Ro 20174). The cells were lysed and the cAMP levels were measured with a TR-FRET cAMP kit. Presence of cAMP in the cell lysate disrupts binding between the cryptate-labeled anti-cAMP and d2-labeled cAMP pair, leading to a decrease in the TR-FRET signal. Data were normalized to the controls for basal activity (buffer only) and 100% activity (29 nM porcine relaxin). The EC50 values were determined from concentration-response data modeled with the standard Hill equation
1536-well assay protocol for the HEK293 V1B cAMP assay:
(1) Add 3 ul HEK293 RXFP2 cell culture. 2000 cells/well in DMEM/F12, 10% FBS, 1x Pen/Strep (dispensed offline with MultiDrop Combi).
(3) Add 23 nl compounds in DMSO solution. Final concentration was 0.5 - 58 uM.
(4) Incubate 30 min at 37C, 5% CO2.
(5) Add 1 ul cAMP-d2 in lysis buffer (HTRF cAMP HiRange kit, CisBio).
(6) Add 1 ul anti-cAMP antibody-cryptate in lysis buffer (HTRF cAMP HiRange kit, CisBio).
(7) Incubate 30 min at room temperature.
(6) Detect the assay plate in a ViewLux plate reader (PerkinElmer) with Ex=320 nm, Em1=615 nm and Em2=665 nm.
Keywords: relaxin, RXFP1, RXFP2, G-protein coupled receptor, cAMP, agonist, high throughput screening, MLSMR, MLSCN, NIH Roadmap, qHTS and NCGC
Potency is read from the fitted curve at half-maximal effect.

Row | SMILES | activation | Potency
1 | CC(C)c1ccccc1NC(=O)c1ccccc1NC(=O)C1CCCCC1 | 8.65% [at 127 µM] (inactive) | –
2 | CCN(CC)S(=O)(=O)c1ccc2c(c1)nc(SCc1nc3ccsc3c(=O)[nH]1)n2CC | – | 0.245 µM (active)
3 | CCN(CC)c1ccc(S(=O)(=O)N2CCOCC2)cc1NC(=O)CSc1nncn1C | – | 12.3 µM (active)
4 | Cc1cccc(-c2nnc(SCC(=O)NC3CC3)n2C)c1 | -32.2% (inactive) | –
5 | Cc1ccc(-n2c(=S)[nH]c3sc4c(c3c2=O)CCC4)cc1 | – | 6.15 µM (active)
6 | CCN(CC)CCCN1C=C2C(=O)C(C)(OC(=O)C3CCCC3)C(=O)C=C2C=C1c1ccsc1 (stereo not given) | -2.67% (inactive) | –
7 | O=C(OCc1nc2ccsc2c(=O)[nH]1)c1cccc(S(=O)(=O)N2CCOCC2)c1 | – | 34.6 µM (active)
8 | COc1ccc(CN2C(=O)c3cccnc3C2=O)cc1S(=O)(=O)NC1CCCCC1 | – | 34.6 µM (active)
9 | CCN(c1ccccc1)S(=O)(=O)c1ccc(OC)c(NC(=O)C2CC(=O)N(Cc3ccccc3)C2)c1 (stereo not given) | -0.441% (inactive) | –
10 | CCN(CC)S(=O)(=O)c1cccc(N=Nc2c(O)c3ccccc3oc2=O)c1 | – | 27.5 µM (active)
11 | COc1ccc(Nc2ncc(C#N)c(N)n2)c(OC)c1 | -2.08% (inactive) | –
12 | Cc1cccn2c(=O)c(/C=C3\SC(=S)NC3=O)c(NCCCN3CCOCC3)nc12 | – | 4.35 µM (active)
13 | Cc1ccc(C(=O)Nc2ccccc2C(N)=O)o1 | 4.86% [at 127 µM] (inactive) | –
14 | Cc1cc(C)c(C(=O)CSc2n[nH]c(=O)n2C2CC2)cc1C | -2.45% (inactive) | –
15 | CC1(C)Cc2c(sc3c2c2ncnn2c2nnc(SCC(=O)NCc4ccco4)n32)CO1 | – | 6.91 µM (active)
16 | O=c1oc2cc(O)c(Cl)cc2c2ccccc12 | – | 6.9 µM (active)
17 | COC(=O)c1sc(N2C(=O)C(O)=C(C(=O)c3ccc(C)o3)C2c2ccc(F)cc2)nc1C (stereo not given) | – | 2.75 µM (active)
18 | CC1(C)O[C@@H]2[C@H](O1)[C@@H](COS(=O)(=O)O)O[C@H]2n1cnc2c(N)ncnc21 | – | 3.88 µM (active)
19 | CC(C)(C)C(=O)Nc1ccccc1C(=O)NCc1ccco1 | 1.03% [at 127 µM] (inactive) | –
20 | Cc1cccc(NC(=O)c2ccccc2NC(=O)c2ccco2)c1 | 5.32% [at 127 µM] (inactive) | –

Row | SMILES | activation | Potency
21 | Cc1ccc(-c2ccc3nnc(SCC(=O)NCC4CCCO4)n3n2)cc1 (stereo not given) | -24.2% (inactive) | –
22 | CN(C)c1ccc(C(=S)N2CCN(S(=O)(=O)c3ccccc3)CC2)cc1 | 4.97% (inactive) | –
23 | COC(=O)c1cc(CN2C(=O)c3ccccc3C2=O)c(O)c([N+](=O)[O-])c1 | – | 30.9 µM (active)
24 | S=c1nc[nH]c2c1[nH]c1ccccc12 | – | 6.9 µM (active)
25 | CCNc1nc(NCC)nc(N(C)/N=C/c2ccco2)n1 | 2.96% (inactive) | –
26 | O=C(Nc1cccc(C(F)(F)F)c1)c1ccccc1NC(=O)C1CCCCC1 | – | inactive
27 | C=CCOc1c(Cl)cc(CNc2ccc(N(C)C)cc2)cc1OC | -0.719% (inactive) | –
28 | CCc1cc2cc3c(cc2nc1SCC(=O)Nc1nccs1)OCO3 | – | 19.4 µM (active)
29 | COc1ccc(S(=O)(=O)Nc2ccccn2)c(C)c1C | 5.21% [at 44.9 µM] (inactive) | –
30 | Cc1cc(C(=O)COC(=O)Cn2cnc3c2c(=O)n(C)c(=O)n3C)c(C)n1C | – | 13.8 µM (active)
31 | O=[N+]([O-])c1cc2c(c(CSc3nnc4ccccn34)c1)OCOC2 | – | 12.3 µM (active)
32 | Cn1c(=O)c2c(ncn2CC(=O)N/N=C/c2cn[nH]c2-c2ccc(F)cc2)n(C)c1=O | – | 21.8 µM (active)
33 | CCOC(=O)c1cc2c(=O)n3ccccc3nc2n(Cc2ccco2)c1=NC(=O)c1ccccc1OCC | – | 38.9 µM (active)
34 | CCc1nnc(NC(=O)CSc2nc(C)nc3c2c(=O)n(C)c(=O)n3C)s1 | – | 9.74 µM (active)
35 | Cn1c(=O)c2sccc2n2c(CCCC(=O)NCc3cccnc3)nnc12 | – | 19.4 µM (active)
36 | CC1CCN(S(=O)(=O)c2ccc3nc(N4CCN(c5ccccc5)CC4)ccc3c2)CC1 | – | 13.8 µM (active)
37 | O=C(Nc1ccccc1C(=O)Nc1ccccc1C(=O)NCc1ccco1)c1ccco1 | – | inactive
38 | COC(=O)Cn1cnc2c(C#N)c3n(c2c1=O)CCCC3 | – | 21.9 µM (active)
39 | Cc1cc(C)nc(NS(=O)(=O)c2ccc(NC(=O)c3nn(-c4ccccc4)ccc3=O)cc2)n1 | – | 15.5 µM (active)
40 | CCN(CC)S(=O)(=O)c1ccc(N2CCOCC2)c(NC(=O)c2cc([N+](=O)[O-])ccc2Cl)c1 | 9.17% (inactive) | –
